In PubChem BioAssay AID686979 (National Center for Advancing Translational Sciences (NCATS), 2013):
Values joined by “and” are separate entries in the source; they are usually repeats but may differ in a detail not shown here. Equal values may be shown once. Among all 420,000 compounds or so, about 50,000 (12%) were called active. Inconclusive results (about 26%) are left out. Calls follow the shape of the dose curve; as a rule, active = well fitted inhibition curve with a large enough effect; inconclusive = small, poorly fitted or top-dose-only effect; inactive = flat fitted curve, though single readings scatter. This excerpt belongs to a sample that is enriched for actives. Where a structure was tested more than once in an assay, its records may differ in their call.

Test: qHTS for Inhibitors of human tyrosyl-DNA phosphodiesterase 1 (TDP1): qHTS in cells in presence of CPT; also: nearly all actives have a fitted effect of over 55% in size
Conditions: chicken DT40 Tdp1-/-;hTDP1 cells + 20 nM CPT, ATP luminescence, 48 h; series mostly up to 46.2 µM; activity change, negative = growth inhibition: at the top concentration
In short: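 Cell growth measured by CellTiter-Glo luminescence after a minimum 48 h, 37 C compound exposure with 20 nM CPT in Tdp1-knockout DT40 cells stably expressing hTDP1, seeded 400/well; qHTS titration format.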
% is scaled to controls: 0 for no effect and ±100 for the full control effect; potency is read from the fitted curve at half-maximal effect.

Structure (SMILES)	activity change, negative = growth inhibition	Potency
O=C(c1ccc(NS(=O)(=O)c2ccc3[nH]c(=O)[nH]c3c2)cc1)N1CCCCC1	5.76% (inactive)	
Cn1c(=O)[nH]c(=O)c2c1nc(CN(Cc1ccccc1)Cc1ccccc1)n2CCN1CCOCC1	-16.8% (inactive)	
Cn1cnc2c1c(=O)n(Cc1ccccc1C#N)c(=O)n2C	-5.65% (inactive)	
Cc1cccc2cc3c(N)c(C(=O)N4CCCc5ccccc54)sc3nc12		4.11 µM (active)
CC(C)N1C(=O)c2ccccc2NC(=O)C1C(=O)NCc1cccs1 (configuration not stated)	-29.6% (inactive)	
O=C(Nc1ccccc1)c1ccc(NC(=O)c2cccs2)cc1	-21.6% (inactive)	
Cc1ccc(-c2cc(C(=O)NC3CCN(Cc4ccccc4)CC3)c3ccccc3n2)cc1		14.6 µM (active)
Cc1ccc(OCC(=O)Nc2ccc(NC(=O)c3cccs3)cc2)c(C)c1	-14% (inactive)	
Cc1ccc(-c2csc(NC(=O)C3=COCCO3)n2)cc1C		13 µM (active)
O=C(NCc1ccc(Cl)c(Cl)c1)c1cccnc1	-25.4% (inactive)	
COc1ccc(C(=O)OCC(=O)NCCCc2ccccc2)cc1OC	-4.58% (inactive)	
CCOC(=O)N1CCC(NC(=O)c2cnn(-c3cccc(C)c3)c2C2CCN(C(=O)OC(C)(C)C)CC2)CC1		23.1 µM (active)
COc1ccccc1C(=O)COC(=O)CSCC(=O)Nc1cc(C)on1	-16.7% (inactive)	
O=C(COC(=O)c1ccc(Oc2ccccc2)cc1)Nc1nnc(-c2ccccc2)o1	-23.6% (inactive)	
Cc1cc(C)n2nc(C(=O)Nc3cccc(S(=O)(=O)N4CCOCC4)c3)nc2n1	-1.26% (inactive)	
Cc1ccc(O/C=C2\OC(=O)c3ccccc32)cc1	-28% (inactive)	
CCOCc1nnc(NC(=O)CCC2CCCCC2)s1	-7.37% (inactive)	
O=C(CCc1ccccc1F)N1CCN(c2ccccc2)CC1	-12.7% (inactive)	
COc1ccc(NS(=O)(=O)c2ccc(NC(C)=O)cc2)cc1OC		9.2 µM (active)
COc1ccc(CC(=O)Nc2ccc3c(c2)CCC3)cc1S(=O)(=O)N1CCOCC1	-14.9% (inactive)	
O=C(N/N=C/c1cccnc1)c1cc2ccccc2cc1O	-19.2% (inactive)	

Structure (SMILES)	activity change, negative = growth inhibition	Potency
Cc1nc(COc2cc3oc(=O)cc(C)c3cc2Cl)cs1	2.52% (inactive)	
CCC(=O)c1ccc(OCC(=O)Nc2ccc(N3CCCCC3)cc2)cc1	-105% (inactive)	
C=CS(=O)c1sc(Cl)c(N2CCOCC2)c1[N+](=O)[O-] (configuration not stated)		0.731 µM (active)
COc1ccc(-c2ccc(CN3C(CC(C)C)C(=O)N(Cc4cn(CC5CCCCC5)nn4)CCS3(=O)=O)cc2)cn1 (configuration not stated)		20.6 µM (active)
CCC1CN(CCNC(=O)c2cccc(C)n2)Cc2cc(OC)ccc2O1 (configuration not stated)	5.22% [at 9.04 µM] (inactive)	
COc1ccc(NC(=O)/C(C#N)=C\c2cc(OC)c(OCc3ccc(C(=O)O)cc3)cc2Br)cc1	0.494% (inactive)	
CCCCn1c(N)c(N(CCC(C)C)C(=O)COC(=O)c2ccc(CC)cc2)c(=O)[nH]c1=O	-20.8% (inactive)	
CC1(C(=O)NS(=O)(=O)c2ccccc2Cl)CCN1C(=O)c1cccc(F)c1 (configuration not stated)	-8.37% (inactive)	
Cc1ccc(Cc2cnc(N)s2)o1	-11.8% (inactive)	
CC(NC(=O)CNC(=O)Cc1cccc2ccccc12)c1ccc(S(N)(=O)=O)cc1 (configuration not stated)	33.9% (inactive)	
Cc1ccc(NC(=O)c2cccc(N(C)C)c2)cc1NC(=O)c1ccc(O)cc1		inactive and 29.9 µM (active)
COC(=O)c1cccc(N2C(=O)C3C4C=CC(CC4)C3C2=O)c1 (configuration not stated)	5.7% (inactive)	
COC(=O)c1c(C)cc(O)c(C)c1O	-9.14% (inactive)	
CCOC(=O)N1CCN(Cc2nc(N)nc(Nc3ccc(C)cc3)n2)CC1	-20.9% (inactive)	
Cc1ccc(CN2CCN(/N=C/c3cccnc3)CC2)c(C)c1	5.42% (inactive)	
CCC(CC)c1nnc(NC(=O)C2=COCCO2)s1	11.4% (inactive)	
CC(C)(C)c1cc2cccnc2n1Cc1ccccc1	-20.7% (inactive)	
Cc1cc(C)c(C#N)c(SCC(=O)NN2CC(=O)N(c3ccccc3F)CC2=O)n1	5.8% (inactive)	
COc1cc(CNCc2ccc(OC)c3ccccc23)cc(OC)c1OC		9.2 µM (active)
Cc1cccc(-n2c(C)cc(/C=N\NC(=O)c3cccs3)c2C)c1		18.4 µM (active)
Cc1cc(C(=O)O)ccc1[N+](=O)[O-]	-11.6% (inactive)	

Structure (SMILES)	activity change, negative = growth inhibition	Potency
C=CCNC(=O)COc1coc(CN2CCN(Cc3ccccc3)CC2)cc1=O	2.71% (inactive)	
CCc1ccc(NC(=O)CSc2nc3c([nH]c4ccccc43)c(=O)n2-c2cccc(OC)c2)cc1	-24.3% (inactive)	
CCOC(=O)Cn1c(O)c(N=NC(=O)CNC(=O)Cc2ccccc2)c2ccccc21	-17.9% (inactive)	
CCCc1c2oc(C(=O)O)cc(=O)c2cc2c(=O)cc(C(=O)O)n(CC)c12	16.1% (inactive)	
c1cncc(CNc2ccnc(-c3ccc4c(c3)OCO4)n2)c1		8.2 µM (active)
Cc1ccc(S(=O)(=O)NC(=O)c2cccc(C)c2)cc1		inactive
CCOC(=O)c1ccccc1NC(=S)N1CCC(C(N)=O)CC1	1.5% (inactive)	
CC1(C)CC(=O)C(C=NCCN2CCN(C(=S)Nc3cccc(Cl)c3)CC2)=C(O)C1	0.286% (inactive)	
Cc1cc(Cl)nc(NC(=O)Nc2cccc(Cl)c2)n1	-5.03% (inactive)	
COc1ccc(C(=O)OCC(=O)Nc2cccc(C(C)=O)c2)cc1OC	-1.13% (inactive)	
CS(=O)(=O)N1CCN=C1SCc1ccc(F)cc1	19.6% (inactive)	
CCOC(=O)c1c(NC(=O)c2cccs2)sc(C)c1C	6.74% (inactive)	
COc1ccc(C2CC(=O)NC(=O)C2)cc1	7.32% (inactive)	
Cc1ccc(C(=O)NCCc2nnc(SCC(=O)Nc3cccc(C(=O)O)c3)n2C)cc1	0.587% (inactive)	
O=C(CC1Oc2ccccc2NC1=O)NCc1ccc(F)cc1 (configuration not stated)	-23.2% (inactive)	
CCOC(=O)CC1C(=O)NCCN1C(=O)COc1ccc(Br)cc1C (configuration not stated)	-4.21% (inactive)	
CCCOC(=O)c1cc2ccccc2oc1=O	-2.05% (inactive)	
CSc1nnc(C2CCCN(CC(=O)Nc3ccccc3N3CCOCC3)C2)n1C(C)C (configuration not stated)	-20% (inactive)	
Cc1cc(C)n(-c2cc(Oc3ccccc3)ncn2)n1	-11.2% (inactive)	
COc1cccc(/C=C/C(=O)OCC(=O)N2CCN(c3ccccc3)CC2)c1	-21.8% (inactive)	
